{"source": "PubChem BioAssay (EPA / NIEHS)", "note": "Calls of active or inactive are those of the source. The calls were made as follows: active = hit-call score of the fitted dose curve at least 0.9, where 1 is the maximum; inactive = score below 0.9.", "data": [{"experiment": "ATG_FoxO_CIS: Attagene CIS-FACTORIAL HepG2 Assay for human Forkhead box O (FoxO) (AID 2282943)", "details": "HepG2 Attagene cis-reporter, FoxO element, mRNA; actives raise or lower the signal", "in_short": "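HepG2, transient MRTU transfection (cis element, endogenous TFs). Dose 24 h. TriZol RNA → oligo(dT) RT → PCR → 6-FAM primer extension → HpaI cut → CE. Gain/loss vs DMSO.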", "values": [{"smiles": "CCCCCCCCCCCC(=O)O", "outcome": "inactive"}, {"smiles": "C[C@]12CC[C@@H]3c4ccc(O)cc4CC[C@H]3[C@@H]1C[C@@H](O)[C@@H]2O", "outcome": "inactive"}, {"smiles": "O=C(O)C(=O)O", "outcome": "inactive"}, {"smiles": "O=S(=O)(O)c1ccc2cc(O)ccc2c1", "outcome": "inactive"}, {"smiles": "Cc1ccc(C)c(S(=O)(=O)O)c1", "outcome": "inactive"}, {"smiles": "CCC(C)c1ccccc1O", "note": "(stereo unspecified)", "outcome": "inactive"}, {"smiles": "CC(C)[C@@H]1CC[C@@H](C)C[C@H]1O", "outcome": "inactive"}, {"smiles": "O=C1NS(=O)(=O)c2ccccc21", "outcome": "inactive"}, {"smiles": "CCCCC=O", "outcome": "inactive"}, {"smiles": "OCC(CO)(CBr)CBr", "outcome": "inactive"}, {"smiles": "CCCCC(CC)C(=O)O", "note": "(stereo unspecified)", "outcome": "inactive"}, {"smiles": "Cc1ccc(S(=O)(=O)O)cc1", "outcome": "inactive"}, {"smiles": "CCCCCCCCCCCCCCC", "outcome": "inactive"}, {"smiles": "NS(=O)(=O)O", "outcome": "inactive"}, {"smiles": "CNNCc1ccc(C(=O)NC(C)C)cc1", "outcome": "inactive"}, {"smiles": "O=C(c1ccccc1)c1ccccc1", "outcome": "inactive"}, {"smiles": "CCCC=O", "outcome": "inactive"}, {"smiles": "Cc1[nH]nc2c1N=C(c1ccccc1Cl)c1cc([N+](=O)[O-])ccc1N2", "outcome": "inactive"}, {"smiles": "CC(C)c1c(C(=O)Nc2ccccc2)c(-c2ccccc2)c(-c2ccc(F)cc2)n1CC[C@@H](O)C[C@@H](O)CC(=O)O", "outcome": "inactive"}, {"smiles": "O=C(CCCN1CCC(O)(c2ccc(Cl)cc2)CC1)c1ccc(F)cc1", "AC50": "52.7 µM (active)"}, {"smiles": "O=C(NO)c1ccccc1", "outcome": "inactive"}, {"smiles": "CS(=O)(=O)c1ccc([C@@H](CC2CCCC2)C(=O)Nc2cnccn2)cc1Cl", "AC50": "152 µM (active)"}, {"smiles": "O=S(=O)(O)c1ccccc1", "outcome": "inactive"}, {"smiles": "CC(C)C=O", "outcome": "inactive"}, {"smiles": "c1cnc2c(c1)ccc1cccnc12", "outcome": "inactive"}, {"smiles": "CC(O)COc1ccccc1", "note": "(stereo unspecified)", "outcome": "inactive"}]}]}
